Measurements taken from PubChem BioAssay (NCI).
The panel holds about 83,000 compounds, 20% with a hit somewhere; the sample as a whole holds those more often.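 Negative percent growth values reflect cell death: -40 means 40% of the cells present at the start died, and -100 means all died.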 A number with no mark means an inactive call. Activity calls are given as the source filed them.

Tested on: RPMI-8226 leukemia
Assay: NCI-60 one-dose screen, 48 h (100 = growth as untreated, 0 = no growth, -100 = all killed)
Details: 10 µM unless noted
Procedure: Growth inhibition of the RPMI-8226 human tumor cell line is measured as a screen for anti-cancer activity. Cells are grown in 96 well plates and exposed to the test compound for 48 hours. Compounds are tested at a single concentration, which is 10^-5 M for most compounds. The reported endpoint is percent growth (GI% or GIPRCNT), where numbers from 0 - 100% represent growth inhibition, and numbers from -100% - 0 represent cell death. For example, a value of 40 represents 60% growth inhibition. A value of 0 means no net growth occurred over the course of the experiment. A value of -40 indicates 40% of cells at the beginning of the experiment died by the end of the experiment. A value of -100 means all cells are dead at the end of the experiment.
NCI-60 Human Tumor Cell Lines Screen was performed using the standard one-dose NCI protocol, which is described in more detail at https://dtp.cancer.gov/discovery_development/nci-60/default.htm.
Compounds with GIPRCNT values below 10 were considered active. Activity score was based on GIPRCNT using the following formula: […]
Score is 0 for GIPRCNT values of 100 or above, 50 for GIPRCNT values of 0, and 100 for GIPRCNT values of -100.

| SMILES | growth |
| --- | --- |
| O=C(CSc1nc2sc3c(c2c(=O)n1-c1ccc(Cl)cc1)CCCC3)NNC(=O)Nc1ccc(Cl)c(C(F)(F)F)c1 | 0.887% (active) |
| NS(=O)(=O)c1cccc(Nc2nc(SCC(=O)c3ccc([N+](=O)[O-])cc3)nc3ccccc23)c1 | -9.57% (active) |
| CS(=O)(=O)c1ccc(-c2nc3ccccn3c2-c2nc3ccc([N+](=O)[O-])cc3[nH]2)cc1 | 95.1% |
| COc1ccc(C(=O)/C=C/c2ccc(Oc3nc(NCCO)nc(N4CCOCC4)n3)c(OC)c2)cc1 | 9.42% (active) |
| COc1ccc(NC(=O)c2sc3nc(-c4cnccn4)cc(-c4cccs4)c3c2N)cc1 | 74.2% |
| Fc1ccc(-c2cc3nc(C(Cl)Cl)nc(-c4ccc(Cl)cc4)n3n2)cc1 | 10.9% |
| Cn1ccnc1C(=O)/C=C/c1ccc(NC(=O)Nc2ccc(F)cc2)cc1 | 13.2% |
| Cc1cc2nc3c4cc(Cl)ccc4n(CC(=S)NCCN(C)C)c3nc2cc1C | -19.6% (active) |
| O=C(Oc1ccc2ccc(=O)oc2c1)c1ccc(Cl)cc1 | 109% |
| N#Cc1c(-c2ccc(Cl)cc2)nc2c(-c3ccccc3)c(Nc3ccccc3)nn2c1N | 54.1% |
| N#Cc1ccc(/C=N/NC(=O)c2[nH]c3ccc(Br)cc3c2-c2ccccc2)s1 | -7.36% (active) |
| COc1ccc2[nH]cc(-c3cc(N)n4nc(-c5c[nH]c6ccc(OC)cc56)cc4n3)c2c1 | -22.7% (active) |
| COc1cc(/C=C/C(=O)c2cc(OC)c(OC)c(OC)c2)ccc1OCc1ccccc1 | -12.4% (active) |
| O=C(N/N=C/c1cccs1)c1[nH]c2ccc(Br)cc2c1-c1ccccc1 | 3.64% (active) |
| N#Cc1nc(-c2ccccc2)oc1N1CCC(CO)C1 (stereo not given) | 103% |
| Cn1cc(-c2cc(N)n3nc(-c4cn(C)c5ccc(F)cc45)cc3n2)c2cc(F)ccc21 | 13.5% |
| CCOC(=O)c1c(Nc2ccccc2)nn2c(N)c(C#N)c(-c3ccc(F)cc3)nc12 | 70.4% |
| CCOC(=O)c1c(NC(=O)c2cccc(C(F)(F)F)c2)sc2cc(O)ccc12 | 73.9% |
| O=C(N/N=C/c1ccc(Br)s1)c1[nH]c2ccc(Br)cc2c1-c1ccccc1 | 5.48% (active) |
| C#Cc1nc(C2=C(C)C(O)CC2)cs1 (stereo not given) | 97.4% |

| SMILES | growth |
| --- | --- |
| CS(=O)(=O)Nc1ccc(-c2nn(-c3ccc(S(C)(=O)=O)cc3)cc2/C=C/C(=O)c2ccc(NC(=O)CO[N+](=O)[O-])cc2)cc1 | 111% |
| Clc1ccc(-c2cn3cc(Cc4ccc(Cl)c(Cl)c4)sc3n2)cc1 | 90.9% |
| COC(=O)C(Cc1ccccc1)NS(=O)(=O)/N=C1\NC(=O)NC1=C(Cl)Cl (stereo not given) | 4.3% (active) |
| COc1cc(/C=C/C(=O)c2cc(OC)c(OC)c(OC)c2)ccc1OCc1ccc(F)cc1 | -16.1% (active) |
| Cc1cccc(/C=C/c2nn3c(-c4ccco4)nnc3s2)c1 | 100% |
| CN(C)c1ccc(/C=C2\Cc3c(F)ccc(Br)c3C2=O)cc1 | 93.1% |
| CN(C)CCCNc1c2ccccc2nc2c1oc1ccc(Cl)cc12 | 14.4% |
| C#Cc1nc(C2=C(C)C(=O)/C(=N/OC(C)=O)C2)cs1 | 32.3% |
| CS(=O)(=O)c1ccc(-c2nc3ccccn3c2/C=N/Nc2nc(-c3ccc(Br)cc3)cs2)cc1 | 94.1% |
| CCN1C(=S)N(CC)C2C1N=C(SC)N2/N=C/C=C/c1ccccc1[N+](=O)[O-] (stereo not given) | 83.4% |
| CS(=O)(=O)c1ccc(-c2nc3ccccn3c2C=Nc2ccc(Cl)cc2)cc1 | 77.1% |
| CCN1CCN(S(=O)(=O)c2oc(-c3ccc(Cl)cc3)nc2C#N)CC1 | 29% |
| CN(C)CCCNc1c2ccc(Cl)cc2nc2c1oc1ccccc12 | -21.1% (active) |
| c1ccc2c(NCCCn3ccnc3)c3oc4ccccc4c3nc2c1 | -25.4% (active) |
| CCOC(=O)c1c(Nc2ccccc2)nn2c(N)c(C#N)c(-c3ccccc3)nc12 | 68.8% |
| O=C(CSc1nc2sc3c(c2c(=O)n1-c1ccc(Cl)cc1)CCCC3)N/N=C/c1ccc(F)cc1 | 97.2% |
| O=C(CSc1nc2sc3c(c2c(=O)n1-c1ccc(Cl)cc1)CCCC3)NNC(=O)Nc1cccc(C(F)(F)F)c1 | -7.39% (active) |
| CSc1ccc2c(c1)N(C(=O)/C(C#N)=C/c1c[nH]c3ccccc13)c1ccccc1S2 | 21.3% |
| N[C@@H](Cc1cn(-c2c3ccccc3nc3ccccc23)nn1)C(=O)O | 99.9% |
| N#Cc1nc(-c2ccccc2)oc1S(=O)(=O)N1CCCCC1 | 64.6% |
